Compound activity deposited in PubChem by National Center for Advancing Translational Sciences (NCATS).
A selection: hits, their analogues and other compounds. The true share with any hit is near 19%.
Shiga toxin inh = Shiga toxin inhibition; Vero cells, Shiga toxin protein synthesis inhibition reporter; 9.2% of 290,000 active; inhibition, % at 38.7 µM; in the data active = inhibition mostly above about 28%, no sharp cut-off; inactive = mostly below about 43%; note: 0% is about no effect
SARS PLpro yeast = SARS-CoV PLP inhibition in yeast; Potency, µM (titrated, usually from 32.9 µM), without a hit: at the highest dose activity, positive = growth rescue, hits mostly activators; 0.19% of 330,000 active; S. cerevisiae expressing SARS-CoV PLpro, growth rescue; AID 485353; calls by dose curve; note: potency is the fitted concentration of half-maximal effect; 0% is about no effect; nearly all actives have a fitted effect of over 55% in size
Pf growth 48h = P. falciparum growth inhibition at 48 hours (one generation) | P. falciparum luciferase growth in erythrocytes, 48 h | Potency, µM (doses to about 28.7 µM), inactives show at the highest dose activity change, negative = inhibition, usual class: inhibitors | 5.9% of 310,000 active; note: potency is the fitted concentration of half-maximal effect; % is set by controls: 0 for no effect and ±100 for the full control effect
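Compounds are pin-transferred into medium, infected erythrocytes (2% hematocrit, 0.1% parasitemia final) are added, and plates sit one parasite generation at 37 C in 5% CO2. Detection reagent is then added and luminescence measured.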
Cycloheximide cs = counter-screen for Shiga toxin inhibitors: cycloheximide protein synthesis inhibition; cell reporter, cycloheximide protein synthesis inhibition counterscreen; max response, %; 12% of 300,000 active; AID 2314; in the data active = max response mostly above about 13%, no sharp cut-off; inactive = mostly below about 14%; note: read at 38.3 µM for the half of the compounds with a filed dose; 0% is about no effect
Pf growth 96h = inhibits malaria parasite growth, 96 h; P. falciparum luciferase reporter growth, 96 h; Potency, µM (doses to about 28.7 µM), inactives show at the highest dose activity change, negative = inhibition, most hits filed as inhibitors; 6.9% of 320,000 active; AID 504834; note: potency is the fitted concentration of half-maximal effect; % is set by controls: 0 for no effect and ±100 for the full control effect
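96 h incubation, 37 C, 5% CO2, of luciferase-reporter P. falciparum-infected RBCs (2% hematocrit, 0.05% parasitemia final) with test compounds; endpoint luminescence.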
AMA1 RON2 block = inhibitors of Plasmodium falciparum AMA1-RON2 interaction. AlphaScreen AMA1-biotinylated RON2 peptide binding. Potency, µM (doses to about 58.2 µM), without a hit: at the top dose activity change, negative = inhibition, hits mostly inhibitors. 0.2% of 360,000 active;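 note: potency is the fitted concentration of half-maximal effect; 0% = vehicle wells and -100% = peptide control; nearly all actives have a fitted effect of over 45% in size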
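AMA1 (3D7) with his tag at 25 nM final met compounds first, then biotinylated RON2 peptide at 25 nM; detection used donor plus acceptor beads, 10 µg/mL apiece, read by AlphaScreen after 30 min at room temperature.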
An asterisk follows results filed as active; ? = inconclusive; nt = no result given; [ ] = remark or other dose. Unless noted, calls come from the whole dose curve; as a rule, active = well fitted curve in the direction sought with a large enough effect; inconclusive = small, poorly fitted or top-dose-only effect, or another doubt; inactive = no such curve, though single readings can be large; an effect the other way counts as inactive or inconclusive.

SMILES	Shiga toxin inh	SARS PLpro yeast	Pf growth 48h	Cycloheximide cs	Pf growth 96h	AMA1 RON2 block
COc1ccc(N2CCN(C(CNC(=O)C3CCCCC3)c3ccco3)CC2)cc1 (stereo not drawn)	nt	3%	13µM*	nt	?	-13%
CC1SCC(=NOCc2c(Cl)cccc2Cl)CS1 (stereo not drawn)	62*	2%	18%	12	-6%	0%
Cc1ccc(NC(=O)Cc2noc3ccccc23)nc1	59*	-4%	52%	23*	85%	5%
O=C(Nc1ccccn1)c1ccc2ccccc2c1O	66*	-26%	71%	40*	-14%	88%
COCCN=C1Sc2nc3c(C)cccc3cc2CN1Cc1ccco1	30	-3%	8.3µM*	11	-5%	11%
O=C(Nc1ccnc(-c2cccnc2)n1)c1cccc(Cl)c1Cl	-9	3%	?	0	?	-26%
CCN(CC)c1ccc(C(=O)Nn2cnc3ccccc3c2=O)cc1	76*	5%	17%	35*	-4%	-3%
Cc1ccc(C(=O)CCNc2cccc(Br)c2)o1	32	0%	15%	16	-19%	-9%
CNC(=S)NCc1ccc(Cl)cc1	nt	nt	nt	nt	nt	8%
O=C(Nc1nnc(C2CCCCC2)s1)c1ccc(Br)s1	-3	-1%	14%	7	230%	1%
CCC(C)(C)n1nnnc1CN(Cc1cccs1)Cc1cc2cc(OC)ccc2[nH]c1=O	-12	-1%	13µM*	-4	nt	-2%
CCOC(=O)CN1C(=O)C(O)(C2CCc3ccccc3C2=O)c2ccccc21 (stereo not drawn)	-14	1%	1%	-3	14%	-14%
COc1cc(N/C(N)=N/c2nc(C)cc(C)n2)c(OC)cc1Cl	10	3%	?	-2	-8%	0%
O=C(COc1ccccc1Cl)N1CCN(c2ccc([N+](=O)[O-])c(N3CCOCC3)c2)CC1	-11	5%	?	7	?	-9%
Cc1ccc(C(C)C)c(OCC(=O)Nc2ccccc2N2CCN(C)CC2)c1	-29	6%	6.6µM*	-3	24%	-12%
CCOc1ccc2nc(SCC(=O)c3ccccc3)sc2c1	91*	4%	nt	43*	39%	88%
COc1ccc(-c2cc(C(=O)OCC(=O)c3ccc(C)c([N+](=O)[O-])c3)c3ccccc3n2)cc1	8	-10%	5%	4	-43%	6%
O=c1[nH]c(=O)n(Cc2ccccc2)c2c1CCC2	1	-16%	1%	4	nt	-1%
CSCCC(NS(=O)(=O)/C=C/c1ccccc1)C(=O)NCCc1ccc(S(N)(=O)=O)cc1 (stereo not drawn)	11	-1%	?	-1	-32%	11%
O=C(NCCOCCOCCNC(=O)c1cccnc1)c1cccnc1	38	-6%	36%	17*	6%[5.75 µM]	-23%
CCc1ccc(C2=NNC(=Nc3c(C)n(C)n(-c4ccccc4)c3=O)SC2)cc1	40	-1%	14%	13	15%	9%
Cc1ccc(-n2nnnc2Sc2nc([N+](=O)[O-])nn2C)cc1	-8	24%	4.1µM*	-6	20%	0%
CN(C)CCNC(=O)C1(O)c2cc(Br)ccc2NC(=O)N1c1ccc(Cl)cc1 (stereo not drawn)	-5	2%	-3%	10	2%	28%
CCN(C(=O)COC(=O)COc1ccc(Cl)c(C)c1)C1CCS(=O)(=O)C1 (stereo not drawn)	nt	2%	?	nt	5%	39%
CCOc1ccc(NC(=O)CN(C)CC(=O)Nc2ccc(F)c(F)c2F)cc1OCC	-3	1%	-17%	1	-10%	50%
SMILES	Shiga toxin inh	SARS PLpro yeast	Pf growth 48h	Cycloheximide cs	Pf growth 96h	AMA1 RON2 block
CC1(C)CC(=O)c2cc(C(=O)O)c(=O)n(-c3ccccc3)c2C1	-10	15%	9%	0	nt	-3%
Cn1c(=O)c2c(nc3n2CC(COc2ccc(Cl)cc2)O3)n(C)c1=O (stereo not drawn)	-12	3%	-11%	-2	?	-6%
Cn1cc(C(=O)N/N=C/c2cccc([N+](=O)[O-])c2)c2ccccc21	21	-1%	-13%	-2	-24%	2%
O=C(CSc1ccc(Cl)cc1)Nc1ccccc1N1CCN(C(=O)c2ccc(Cl)cc2)CC1	-11	28%	4.1µM*	-5	?	5%
COc1ccc(-c2nc3n(c2C)CCC3)cc1	71*	-2%	60%	27*	128%	-2%
COCCn1c(SCC(=O)N2CC(=O)Nc3ccccc32)nc2ccccc21	-6	-6%	-30%	-4	-1%	0%[11.6 µM]
COC(=O)c1cc(OC)c(OC)cc1NC(=O)CCc1ccc(C)o1	-10	-1%	10µM*	-2	17%	-2%
CCn1c(SCC(N)=O)nnc1C(C)C	-13	1%	13%	-2	8.3µM*	-3%
CCOC(=O)C1CCC(=O)N1Cc1c[nH]c2ccccc12 (stereo not drawn)	nt	nt	nt	nt	nt	9%
C/C(=N\NC(=O)c1nnn(-c2nonc2N)c1CN(C)c1ccccc1)c1cccnc1	-4	-12%	17%	0	20%	0%
CCN(CC)c1ccc(C=NCCc2ccc(S(N)(=O)=O)cc2)cc1	20	-1%	-5%	13	79%	13%
NC(=O)c1cc[n+](CC(=O)NC(=O)Nc2ccccc2)cc1	nt	-2%	26%	nt	15%	-7%
COc1ccc(C2=CSC(/N=C/c3ccc(F)cc3)=NN2)cc1	-4	?	0%	30*	?	-23%
Cc1cc([N+](=O)[O-])cc2c1NC(=O)C2(O)N1CCCC(C)C1 (stereo not drawn)	13	-2%	-10%	-2	177%	-6%
Oc1ccc(N=Cc2ccc(OCc3ccccc3)cc2)cc1	80*	-2%	?	44*	?	35%
CCOC(=O)CCCCC(=O)c1[nH]c(=O)[nH]c1CSCCO	-7	14%	?	-2	nt	7.5µM*
CC(C)(C)OC(=O)N1CCC(NC(=O)c2nc[nH]c2C(=O)NC2CCN(C(=O)OC(C)(C)C)CC2)CC1	nt	0%	3.7µM*	nt	3.7µM*	92%
CCOC(=O)C1(CCCc2ccccc2)CCN(C(=O)C(C)n2cncn2)CC1 (stereo not drawn)	10	0%	?	2	-2%	11%
CN1CCN(S(=O)(=O)c2ccc(NC(=O)Cc3ccc([N+](=O)[O-])cc3)cc2)CC1	-5	4%	27%	-2	4%	-23%
COc1cccc(C(=O)COc2ccc(NC(=O)c3cccs3)cc2)c1	20	2%	12µM*	19*	?	-12%
CCc1c(C)nc(SCC(=O)N2C(C)CCCC2C)[nH]c1=O (stereo not drawn)	11	-1%	-37%[5.75 µM]	8	14%	6%
CC(C)C[C@@]12C(=O)N(c3cccc(F)c3)C(=O)N1[C@H](c1ccc(F)cc1)[C@@H]1C(=O)N(C3CCCCC3)C(=O)[C@@H]12	nt	0%	10µM*	nt	?	-9%
Cc1ccc(NC(=O)CSc2nc3ccccc3c(=O)n2CCCN2CCCCC2)cc1C	-3	-4%	12µM*	-4	-20%	-4%
